Rows were chosen to be rich in hits. Some 4.2% of all compounds tested hit in one or more screens of this group.
esBAF inh: Bmi1 luciferase reporter increase in mESCs, primary screen, esBAF inhibitor project, mouse ES cells, Bmi1 luciferase knock-in, single point; AID 602393, 2012; hit rate 2% among 350,000; reporter increase, % at 12.5 µM; 24 h; 100% = twice the neutral-well signal; in the data active means activation above about 40%; inconclusive means no clear call, values can overlap the other calls;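 further: 0% = median of the plate's neutral control wells and 100% = double that signal; a rise in the Bmi1 reporter signal indicates esBAF inhibition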
GAA850 FXN act: FXN promoter activators, primary screen, cell-based, luciferase luminescence, HEK293 lucGAA850; HEK293 lucGAA850 FXN promoter luciferase reporter, 24 h; percent of 10 µM SAHA response; hit rate 0.56% among 360,000; activation, % at 6 µM; AID 540364, 2011;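 active means activation above the average of all compounds screened plus 3 SD, cutoff fixed separately per campaign, cut at about 7.5% in these data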;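 further: 0% = DMSO wells and 100% = 10 µM SAHA wells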
AHR act: AHR activators, primary screen, cell-based, luminescence, luciferase reporter, human. Aryl hydrocarbon receptor (Homo sapiens), P35869. AID 2796, 2010. activation, % at 5 µM. hit rate 2.5% among 320,000. AHR-responsive luciferase reporter cells; in the data active means activation above about 47%;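 further: 0% = vehicle wells and 100% = reference agonist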
Target sequence (P35869 whole entry, looked up): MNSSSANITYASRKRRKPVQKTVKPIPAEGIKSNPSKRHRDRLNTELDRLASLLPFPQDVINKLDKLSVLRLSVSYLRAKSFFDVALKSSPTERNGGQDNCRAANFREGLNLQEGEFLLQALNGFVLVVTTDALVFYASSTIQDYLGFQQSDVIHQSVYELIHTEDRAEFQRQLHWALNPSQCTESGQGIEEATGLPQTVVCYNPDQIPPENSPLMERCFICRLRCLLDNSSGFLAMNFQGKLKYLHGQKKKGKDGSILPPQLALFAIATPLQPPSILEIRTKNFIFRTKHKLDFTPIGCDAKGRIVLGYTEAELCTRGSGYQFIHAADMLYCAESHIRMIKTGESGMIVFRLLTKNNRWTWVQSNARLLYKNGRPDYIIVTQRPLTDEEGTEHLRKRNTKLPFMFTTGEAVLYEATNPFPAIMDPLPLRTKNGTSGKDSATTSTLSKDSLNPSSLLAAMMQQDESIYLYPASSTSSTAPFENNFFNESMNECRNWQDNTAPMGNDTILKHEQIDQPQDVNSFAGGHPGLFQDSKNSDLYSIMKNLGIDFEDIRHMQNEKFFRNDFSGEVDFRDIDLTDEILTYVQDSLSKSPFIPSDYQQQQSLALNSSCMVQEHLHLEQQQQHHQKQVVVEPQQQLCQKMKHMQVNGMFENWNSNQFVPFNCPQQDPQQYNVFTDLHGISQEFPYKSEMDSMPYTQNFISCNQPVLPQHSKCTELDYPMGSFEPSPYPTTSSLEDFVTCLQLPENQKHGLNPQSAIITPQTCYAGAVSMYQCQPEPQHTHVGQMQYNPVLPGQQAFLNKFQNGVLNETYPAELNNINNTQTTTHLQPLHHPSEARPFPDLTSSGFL
MITF act: activators of MITF-driven TRPM1 promoter reporter, primary screen, cell-based, SK-MEL-5, luciferase, single point; SK-MEL-5 TRPM1-promoter luciferase, 24 h; % of positive control, neutral wells = 0; activation, % at 12.5 µM; hit rate 0.75% among 300,000; AID 588334, 2011;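 active means mean activation of at least 80% with every replicate also reaching 80%; inconclusive means mean reaches 80% but some replicate falls short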;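 further: 0% = neutral control wells and 100% = parthenolide positive control wells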
Wnt act: Wnt/beta-catenin pathway activators, primary screen, cell-based, plate reader, single point; AID 743398, 2014; activation, % at 9.35 µM; Wnt/beta-catenin reporter cell assay, activator; hit rate 1.2% among 300,000; in the data active means activation above about 30%, passing the limit was not always enough; inconclusive means no clear call, values can overlap the other calls;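 further: 0% = neutral control wells and 100% = positive control wells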
* marks the source's active call; other numbers are inactive results; ? = inconclusive; / = no result given.

SMILES	esBAF inh	GAA850 FXN act	AHR act	MITF act	Wnt act
Nc1nc(N)nc(-c2cccc(Br)c2)n1	38	5	/	41	36*
Cc1ccc(S(=O)(=O)N(C)C[C@@H]2Oc3ccc(NC(=O)NC(C)C)cc3C(=O)N([C@H](C)CO)C[C@@H]2C)cc1	-2	/	/	/	/
CSc1cccc(NC(=S)NC(=O)CCc2ccccc2)c1	6	1	54*	12	-4
O=C(O)c1cc(N/N=C/C=C/c2ccccc2)ccc1Cl	90*	4	13	?	14
Nc1nc2ccc(Br)cc2s1	-2	3	/	/	1
O=C(Cc1csc(NC(=O)Nc2ccc(Cl)cc2)n1)NC1CCCC1	31	2	19	18	3
CCOC(=O)c1ccc(NC(=O)Nc2ccc(F)cc2)cc1	/	0	-1	66	30
COc1ccccc1Oc1ccc(-c2cnc3ccccc3n2)cc1[N+](=O)[O-]	/	-1	55*	19	1
COc1cccc(-c2nc(-c3ccccc3)no2)c1	1	6	38	25	1
COc1ccc(S(=O)(=O)N(C)C[C@H]2Oc3ccc(NC(=O)NC4CCCCC4)cc3C(=O)N([C@@H](C)CO)C[C@@H]2C)cc1	2	/	/	/	/
COc1ccc(-c2cn3cc(C(F)(F)F)cc(Cl)c3n2)cc1	/	0	52*	44	7
CC1C=NC(S(=O)(=O)N2CC[C@@H]3[C@H](CO)N(C)c4ccc(-c5ccccc5F)cc4[C@@H]32)=N1 (stereo partly drawn)	7	/	/	/	/
COc1cccc(NC(=O)CC(=O)c2ccccc2)c1	?	4	7	80	33*
Cc1c(O)ccc(/C(Cc2ccc3ccccc3n2)=N\O)c1O	45*	1	25	/	36*
CCC(=O)c1ccc(Oc2nc3c(c(=O)n(C)c(=O)n3C)n2CC)cc1	-7	-1	61*	/	-2
Cc1cccc(Nc2nnc(SCC(=O)NCC3CCCO3)s2)c1 (stereo not drawn)	13	-1	5	-1	5
C[C@@H]1CN([C@H](C)CO)S(=O)(=O)c2ccc(C3=CCCCC3)cc2O[C@H]1CN(C)C(=O)CN(C)C	-5	/	/	/	/
c1csc(-c2nc3ccccc3s2)c1	47*	5	4	79	13
COc1cc(-c2ccc3c(=O)c4ccccc4sc3c2)cc(OC)c1OC	47*	4	1	65	3
COc1ccc(OC)c(-c2oc3ccccc3c(=O)c2O)c1	15	7	14	4	-1
C[C@H]1CCCCO[C@H](CN(C)S(=O)(=O)c2ccccc2)[C@@H](C)CN([C@@H](C)CO)C(=O)c2cc(NC(=O)Nc3ccc(C(F)(F)F)cc3)ccc2O1	-8	/	/	/	/
COCC(=O)Nc1nc2ccc(C)cc2s1	/	1	-6	49	40*
COc1cccc(N/N=C/c2cccc(Br)c2O)c1	53*	3	17	60	35*
O=C(c1ccccc1F)N1CC[C@@H]2[C@@H](CO)Nc3ccc(C#Cc4ccc(F)cc4)cc3[C@@H]21	-1	/	/	/	/
O=C(Nc1ccc(N2CCCCC2)cc1)c1cncc(Br)c1	9	1	4	128*	39*
SMILES	esBAF inh	GAA850 FXN act	AHR act	MITF act	Wnt act
COc1ccc(CCNC(=O)C2CC(c3ccccc3[N+](=O)[O-])=NO2)cc1 (stereo not drawn)	45*	4	15	56	29
Cc1ccc(OCc2nc(-c3ccccn3)no2)c(Br)c1	-48	-4	-10	16	-2
Cc1cccc(-c2nc3cc(NC(=O)C4CCCO4)ccc3o2)c1 (stereo not drawn)	/	1	2	8	17
COC(=O)N/N=C/c1cn(CCCOc2ccccc2)c2ccccc12	/	-3	18	5	0
CN1C(=O)c2cc(NC(=O)c3cccs3)ccc2OC[C@@H]2O[C@@H](CC(=O)N3CCCCC3)CC[C@H]21	-4	/	/	/	/
O=S(=O)(N=C1C=CC(=NS(=O)(=O)c2ccccc2)c2ccccc21)c1ccccc1	-3	-3	/	/	-5
O=C(N/N=C/c1ccccc1)c1ccco1	30	3	7	/	14
O=C(Nc1ccc2c(c1)OCO2)C1CCN(S(=O)(=O)c2cccs2)CC1	14	2	16	18	6
CCC(=O)Nc1c(-c2ccc3ccccc3c2)nc2ccccn12	11	2	50*	15	9
O=C(CCCOc1ccc(Cl)cc1)Nc1cccc(C(=O)O)c1	1	0	-3	-2	56*
C[C@@H]1CN([C@@H](C)CO)C(=O)Cc2cc(NC(=O)Cc3cn(C)c4ccccc34)ccc2O[C@H]1CN(C)CC1CC1	-2	/	/	/	/
CCOC(=O)C1CCN(C(=O)Nc2ccc3snnc3c2)CC1	/	-2	0	-1	0
COc1ccc(OC)c(Nc2ncnc3sccc23)c1	7	3	13	-11	2
CN(C)C(=O)[C@H]1[C@H](CO)[C@H]2Cn3c(ccc(-c4cccc(F)c4)c3=O)[C@H]2N1C(=O)c1cnccn1	-6	/	/	/	/
COc1ccccc1NC(=O)Nc1ccc(C(=O)N2CCCCC2)cc1	37	6	2	111*	15
Cc1cc(NC(=O)/C=C/c2ccccc2Cl)no1	/	3	47	26	/
O=C(Nc1ccc2c(c1)OCO2)c1ccc(=O)[nH]n1	12	6	78*	13	-1
O=C(Nc1cccc(Cl)c1)c1csc([C@H]2C[C@H](O)[C@@H](CO)O2)n1	65*	4	/	/	?
COc1ccc(CN(C)C[C@@H]2Oc3ccc(N(C)C)cc3CC(=O)N([C@@H](C)CO)C[C@H]2C)cc1	-4	/	/	/	/
COc1cccc(NC(=O)Cn2c(=O)oc3cc(S(=O)(=O)N4CCCC4)ccc32)c1	/	1	1	1	37*
CCOc1ccc(N/C=C/C(=O)c2ccc(OC)cc2)c([N+](=O)[O-])c1	73*	3	-2	98*	6
CC(C)NC(=O)N(C)C[C@@H]1Oc2ccc(NS(=O)(=O)c3ccc(Cl)cc3)cc2C(=O)N([C@H](C)CO)C[C@H]1C	-3	/	/	/	/
COc1nc(NCCO)nc(Nc2cc(Cl)ccc2OC)n1	-14	2	12	-1	1
CCOC(=O)c1cccc(NC(=O)c2cnc3ccccc3n2)c1	53*	2	-4	28	-4
Cc1cc(C(=O)NN=C(Cc2ccccc2)Cc2ccccc2)c(C)o1	/	5	58*	16	-1
NC(=O)CCCn1c(C(=O)c2ccc(Cl)cc2)c2ccc(C(F)(F)F)cc2[n+]1[O-]	-12	2	61*	-21	-1

Assay outcomes from PubChem BioAssay.
